From PubChem BioAssay (NCATS)
Inconclusive results are not listed. Activity calls are given as the source filed them. Calls follow the shape of the dose curve; as a rule, active = well fitted curve in the direction sought with a large enough effect; inconclusive = small, poorly fitted or top-dose-only effect, or another doubt; inactive = no such curve, though single readings can be large; an effect the other way counts as inactive or inconclusive.

Columns and labels:
[1] = target: Rap guanine nucleotide exchange factor 3 (Homo sapiens) (UniProt O95398); assay: Confirmatory qHTS for antagonist of cAMP-regulated guanine nucleotide exchange factor 3 (EPAC1) (AID 1645880); conditions: EPAC1 Rap1B-BODIPY-GDP exchange, fluorescence; activity, negative = inhibition: at 115 µM (top of the series); also: nearly all actives have a fitted effect of over 55% in size; also: potency is read from the fitted curve at half-maximal effect;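 as to activity, negative = inhibition: plate controls were DMSO only for no effect and full effect of the ATA control for full effect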
Procedure, shortened: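 Released BODIPY-GDP fluoresces less than Rap1-bound BODIPY-GDP; the signal is followed at 480/540 nm at 5-min intervals over 30 min, after 5 min at room temperature. Reactions contain 100 nM EPAC1, 250 nM RAP1B-BODIPY-GDP and 50 uM GDP; results are normalized to ATA and DMSO.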

[2] = target: Rap guanine nucleotide exchange factor 3 (Homo sapiens) (UniProt O95398); assay: Confirmatory qHTS for agonist of cAMP-regulated guanine nucleotide exchange factor 3 (EPAC1) (AID 1645881);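 also: EPAC1 catalysed release of BODIPY-GDP from Rap1B seen as fluorescence loss; 100% = effect of cAMP agonist control; nearly all actives have a fitted effect of over 75% in size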
[3] = target: Rap guanine nucleotide exchange factor 4 (Homo sapiens) (UniProt Q8WZA2); assay: Confirmatory qHTS for agonist of cAMP-regulated guanine nucleotide exchange factor 4 (EPAC2) (AID 1645884);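 also: nucleotide exchange releases bodipy-GDP from Rap1 and this lowers its fluorescence; % is scaled to controls: 0 for no effect and ±100 for the full control effect; nearly all actives have a fitted effect of over 65% in size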
[4] = target: Rap guanine nucleotide exchange factor 4 (Homo sapiens) (UniProt Q8WZA2); assay: Confirmatory qHTS for antagonist of cAMP-regulated guanine nucleotide exchange factor 4 (EPAC2) (AID 1645885); also: nearly all actives have a fitted effect of over 25% in size; also: potency is read from the fitted curve at half-maximal effect; as to activity change, negative = inhibition: % is scaled to controls: 0 for no effect and ±100 for the full control effect
[5] = target: Rap guanine nucleotide exchange factor 3 (Homo sapiens) (UniProt O95398); assay: Counterscreen qHTS for antagonist of cAMP-regulated guanine nucleotide exchange factor 3 (EPAC1) (AID 1645888); also: % of control where 0% means no effect
Procedure, shortened: (§1)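 Measured: fluorescence of BODIPY-GDP bound to Rap1B, which falls as exchange proceeds. Conditions include 50 uM competing GDP, 5 and 30 min reads, and a later cAMP challenge for antagonist detection.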

[6] = target: Rap guanine nucleotide exchange factor 3 (Homo sapiens) (UniProt O95398); assay: Counterscreen qHTS for agonist of cAMP-regulated guanine nucleotide exchange factor 3 (EPAC1) (AID 1645889); also: nearly all actives have a fitted effect of over 40% in size; also: potency is read from the fitted curve at half-maximal effect; as to activation: % of control where 0% means no effect
Procedure, shortened: as §1

Rap guanine nucleotide exchange factor 4 (Homo sapiens), sequence (Q8WZA2 whole entry, looked up): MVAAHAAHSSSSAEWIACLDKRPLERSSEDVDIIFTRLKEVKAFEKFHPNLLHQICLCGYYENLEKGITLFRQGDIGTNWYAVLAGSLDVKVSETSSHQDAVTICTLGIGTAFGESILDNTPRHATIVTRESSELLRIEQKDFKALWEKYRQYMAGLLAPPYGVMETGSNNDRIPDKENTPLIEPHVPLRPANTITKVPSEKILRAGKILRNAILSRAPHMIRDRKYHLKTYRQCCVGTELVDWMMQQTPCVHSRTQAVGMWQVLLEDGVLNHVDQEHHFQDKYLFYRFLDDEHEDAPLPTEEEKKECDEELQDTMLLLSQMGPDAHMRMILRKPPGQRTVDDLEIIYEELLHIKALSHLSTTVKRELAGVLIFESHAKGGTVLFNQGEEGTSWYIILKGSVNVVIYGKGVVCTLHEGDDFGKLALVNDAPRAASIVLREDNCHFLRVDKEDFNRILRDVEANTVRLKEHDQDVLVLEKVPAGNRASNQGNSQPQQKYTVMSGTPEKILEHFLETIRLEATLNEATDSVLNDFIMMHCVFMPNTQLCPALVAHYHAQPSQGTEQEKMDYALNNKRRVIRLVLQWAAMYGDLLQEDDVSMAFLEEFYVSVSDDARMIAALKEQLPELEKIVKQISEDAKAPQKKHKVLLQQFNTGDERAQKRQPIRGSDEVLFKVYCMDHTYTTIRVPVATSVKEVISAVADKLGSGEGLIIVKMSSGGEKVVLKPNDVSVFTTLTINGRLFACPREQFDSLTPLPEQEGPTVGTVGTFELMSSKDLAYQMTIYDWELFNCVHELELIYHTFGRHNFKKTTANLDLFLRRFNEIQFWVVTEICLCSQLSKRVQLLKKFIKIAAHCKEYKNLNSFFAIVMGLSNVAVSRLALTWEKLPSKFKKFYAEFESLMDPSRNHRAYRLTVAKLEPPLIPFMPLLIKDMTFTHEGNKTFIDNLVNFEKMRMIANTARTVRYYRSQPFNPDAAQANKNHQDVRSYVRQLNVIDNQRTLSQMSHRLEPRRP
Rap guanine nucleotide exchange factor 3 (Homo sapiens), sequence (O95398 whole entry, looked up): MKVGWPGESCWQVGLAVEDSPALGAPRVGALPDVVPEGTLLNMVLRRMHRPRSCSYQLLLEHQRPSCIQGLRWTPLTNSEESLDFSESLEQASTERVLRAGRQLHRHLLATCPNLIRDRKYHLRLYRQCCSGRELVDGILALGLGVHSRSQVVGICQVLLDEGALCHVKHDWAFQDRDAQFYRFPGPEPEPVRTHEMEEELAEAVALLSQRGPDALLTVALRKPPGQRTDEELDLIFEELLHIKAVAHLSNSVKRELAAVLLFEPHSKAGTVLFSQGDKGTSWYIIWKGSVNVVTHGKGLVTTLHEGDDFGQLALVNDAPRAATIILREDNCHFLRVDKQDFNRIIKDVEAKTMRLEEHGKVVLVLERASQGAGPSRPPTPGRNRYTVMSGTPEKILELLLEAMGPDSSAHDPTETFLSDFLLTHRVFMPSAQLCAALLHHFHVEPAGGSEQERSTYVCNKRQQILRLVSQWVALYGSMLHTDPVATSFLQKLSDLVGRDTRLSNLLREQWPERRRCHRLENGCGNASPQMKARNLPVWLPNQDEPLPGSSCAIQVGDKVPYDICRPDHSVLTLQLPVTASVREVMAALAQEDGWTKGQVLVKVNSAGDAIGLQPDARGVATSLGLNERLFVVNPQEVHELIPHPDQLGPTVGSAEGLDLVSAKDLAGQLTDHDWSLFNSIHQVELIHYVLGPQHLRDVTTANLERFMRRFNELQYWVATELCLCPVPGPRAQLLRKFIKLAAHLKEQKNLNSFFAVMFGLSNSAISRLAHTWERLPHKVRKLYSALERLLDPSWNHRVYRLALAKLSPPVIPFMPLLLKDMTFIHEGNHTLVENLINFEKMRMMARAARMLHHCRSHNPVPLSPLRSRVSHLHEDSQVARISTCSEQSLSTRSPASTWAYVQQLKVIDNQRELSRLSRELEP

CCN(c1ccccc1)S(=O)(=O)c1ccc(C(=O)Nc2ccncc2)cc1
inactive: Potency [1] | Potency [2] | activation [3] -2.02% [at 17.1 µM, percent relative to cAMP agonist control] | Potency [4] | activity change, negative = inhibition [5] -7.46% [at 30.8 µM] | activation [6] 15% [at 30.8 µM]

COc1ccc(-c2cc(=O)oc3c(O)c(O)ccc23)cc1
inactive: Potency [2] | Potency [3] | Potency [4] | Potency [5] | Potency [6]
active: Potency [1] 8.49 µM

O=C1C2CCCN2C(c2ccccc2F)N1c1cccc(Cl)c1 (stereo not given)
inactive: Potency [1] | Potency [2] | activation [3] 0.711% [at 17.1 µM, percent relative to cAMP agonist control] | Potency [4] | activity change, negative = inhibition [5] -15.2% [at 30.8 µM] | activation [6] 9.98% [at 30.8 µM]

Cc1csc2nc(CNS(=O)(=O)c3ccc4c(c3)CCCC4)cn12
inactive: Potency [1] | Potency [2] | activation [3] -3.4% [at 17.1 µM, percent relative to cAMP agonist control] | Potency [4] | activity change, negative = inhibition [5] -30.8% [at 30.8 µM] | activation [6] -8.72% [at 30.8 µM]

COc1ccc(S(=O)(=O)NC(CCSC)C(=O)NC2CCCCC2)cc1 (stereo not given)
inactive: Potency [1] | Potency [2] | Potency [3] | Potency [4] | Potency [5] | Potency [6]

COc1ccc(Cl)cc1-n1c(=S)sc2c(=O)[nH]c(SCC(=O)NCCC(C)C)nc21
inactive: Potency [2] | Potency [3] | Potency [4] | Potency [5] | Potency [6]
active: Potency [1] 15.1 µM

O=C(c1ccco1)N(CCC(c1ccccc1)c1ccco1)Cc1ccccc1 (stereo not given)
inactive: Potency [2] | activation [3] 1.75% [at 17.1 µM, percent relative to cAMP agonist control] | Potency [4] | activity change, negative = inhibition [5] -8.3% [at 30.8 µM] | activation [6] 15.8% [at 30.8 µM]
active: Potency [1] 44.7 µM

O=C(NCc1ccc(F)cc1)C(c1cccnc1)N(C(=O)c1csnn1)c1ccccc1 (stereo not given)
inactive: Potency [1] | Potency [2] | activation [3] -0.815% [at 17.1 µM, percent relative to cAMP agonist control] | Potency [4] | activity change, negative = inhibition [5] -0.606% [at 30.8 µM] | activation [6] 5.08% [at 30.8 µM]

CC1CCc2c(sc3nc(SCC(=O)O)n(-c4ccccc4)c(=O)c23)C1 (stereo not given)
inactive: Potency [1] | Potency [2] | activation [3] -2.98% [at 17.1 µM, percent relative to cAMP agonist control] | Potency [4] | activity change, negative = inhibition [5] -13.5% [at 30.8 µM] | activation [6] 5.5% [at 30.8 µM]

CC(=O)NNC(=O)c1sc(=S)n2c1[nH]c(=O)c1sccc12
active: Potency [1] 37.9 µM
inactive: Potency [2] | Potency [3] | Potency [4] | Potency [5] | Potency [6]

COc1cccc(/C=N/NC(=O)c2cc3cc([N+](=O)[O-])ccc3s2)c1O
active: Potency [1] 35.5 µM
inactive: Potency [2] | activation [3] 10.9% [at 17.1 µM, percent relative to cAMP agonist control] | Potency [4] | activity change, negative = inhibition [5] -2.63% [at 30.8 µM] | activation [6] 26.8% [at 30.8 µM]

CCC(C)Sc1nc2c(c(=O)[nH]c(=O)n2C)n1CC(O)COc1cccc2ccccc12 (stereo not given)
inactive: Potency [1] | Potency [2] | Potency [3] | Potency [4] | Potency [5] | Potency [6]

Cc1ccc(S(=O)(=O)N2CC(C(=O)O)=CC[C@H]2c2ccc(Cl)cc2)cc1
inactive: Potency [1] | Potency [2] | Potency [3] | Potency [4] | Potency [5] | Potency [6]

CNC(=O)COC(=O)c1cc(-c2ccco2)nc2ccccc12
active: Potency [1] 23.9 µM | Potency [6] 50.1 µM
inactive: Potency [2] | Potency [3] | Potency [4] | Potency [5]

C=CCOc1ccc(C2N3CC4(CC)CN2CC(CC)(C3)C4=O)cc1 (stereo not given)
inactive: Potency [1] | Potency [2] | activation [3] 6.19% [at 17.1 µM, percent relative to cAMP agonist control] | Potency [4] | activity change, negative = inhibition [5] -3.19% [at 30.8 µM] | activation [6] 36.6% [at 30.8 µM]

CC(C)(C)N(NC(=O)Nc1ccc(F)cc1)C(=O)c1ccccc1
inactive: Potency [1] | Potency [2] | activation [3] 0.121% [at 17.1 µM, percent relative to cAMP agonist control] | Potency [4] | activity change, negative = inhibition [5] -14.2% [at 30.8 µM] | activation [6] 0.382% [at 30.8 µM]

CCOc1ccc2nc(S(=O)(=O)NC(=O)C3(C)CCN3C(=O)CCc3cccs3)sc2c1 (stereo not given)
inactive: Potency [1] | Potency [2] | activation [3] 5.68% [at 17.1 µM, percent relative to cAMP agonist control] | Potency [4] | activity change, negative = inhibition [5] -20.4% [at 30.8 µM] | activation [6] 4.36% [at 30.8 µM]

COc1ccc(-c2cc(C(F)(F)F)nc(SCC(=O)N3CCCCC3C)n2)cc1OC (stereo not given)
inactive: Potency [1] | Potency [2] | Potency [3] | outcome [4] inactive [at 12.7 µM] | Potency [5] | Potency [6]

C=C1CCN(C(Cc2ccccc2)C(=O)OC)S(=O)(=O)c2ccc(F)cc21 (stereo not given)
inactive: Potency [1] | Potency [2] | activation [3] 11.5% [at 17.1 µM, percent relative to cAMP agonist control] | Potency [4] | activity change, negative = inhibition [5] 2.02% [at 30.8 µM] | activation [6] 14% [at 30.8 µM]

COc1ccc(N(C(=O)c2ccco2)S(=O)(=O)c2cc(OC)ccc2OC)cc1
inactive: Potency [1] | Potency [2] | Potency [3] | Potency [4] | Potency [5] | Potency [6]

Cc1sc2ncnc(N3CCC(C(=O)Nc4ccccc4C(C)(C)C)CC3)c2c1C
inactive: Potency [1] | Potency [2] | Potency [3] | Potency [4] | Potency [5] | Potency [6]

COC(=O)[C@@H](NC(=O)Nc1ccc2c(c1)OCCO2)C(C)C
inactive: Potency [1] | Potency [2] | Potency [3] | Potency [4] | Potency [5] | Potency [6]

CCCn1c(=O)n(C)c(=O)c2c(SCC(=O)NCc3ccco3)nc(C3CC3)nc21
inactive: Potency [1] | Potency [2] | Potency [3] | Potency [4] | Potency [5] | Potency [6]

CC(=O)Nc1sc(/C(C#N)=C\c2cccc(Cl)c2)nc1-c1ccc(C)cc1
inactive: Potency [1] | Potency [2] | activation [3] -17.2% [at 17.1 µM, percent relative to cAMP agonist control] | Potency [4] | activity change, negative = inhibition [5] 148% [at 30.8 µM] | activation [6] 23.7% [at 30.8 µM]

Cc1nn(C(=O)c2ccco2)c(C)c1Sc1ccccc1
active: Potency [4] 10.7 µM
inactive: Potency [1] | Potency [2] | Potency [3] | Potency [5] | Potency [6]

COc1cccc(OC)c1C(=O)NC(=S)NNC(=O)[C@H]1C[C@@H]1c1ccccc1
inactive: Potency [1] | Potency [2] | Potency [3] | Potency [4] | Potency [5] | Potency [6]

Cc1[nH][nH]c(=O)c1C(c1c(C)[nH][nH]c1=O)c1cn(Cc2cccc3ccccc23)c2ccccc12
inactive: Potency [2] | Potency [3] | Potency [4] | Potency [5]
active: Potency [1] 75.7 µM | Potency [6] 12.6 µM

CCc1nnc(NC(=O)c2ccc(-c3cccc(C(F)(F)F)c3)o2)s1
inactive: Potency [1] | Potency [2] | activation [3] 4.04% [at 17.1 µM, percent relative to cAMP agonist control] | Potency [4] | activity change, negative = inhibition [5] 7.54% [at 30.8 µM] | activation [6] 26.6% [at 30.8 µM]

CCc1nnc(NS(=O)(=O)c2ccc(NC(=S)NC(=O)c3ccc(Br)cc3)cc2)s1
active: Potency [1] 60.1 µM | Potency [4] 75.7 µM
inactive: Potency [2] | Potency [3] | Potency [5] | Potency [6]

COc1ccc2nc3oc(C(=O)Nc4cccc(C(F)(F)F)c4)cc3cc2c1
inactive: Potency [1] | Potency [2] | Potency [3] | Potency [4] | Potency [5] | Potency [6]

COC(=O)[C@H](CC(C)C)NC(=O)CC[C@H]1O[C@@H](n2ccc(=O)[nH]c2=O)[C@H](O)[C@@H]1O
inactive: Potency [1] | Potency [2] | Potency [3] | Potency [4] | Potency [5] | Potency [6]

Cc1cccc(C)c1OC(=O)c1ccccc1
inactive: Potency [1] | Potency [2] | activation [3] 9.32% [at 17.1 µM, percent relative to cAMP agonist control] | Potency [4] | activity change, negative = inhibition [5] 6.4% [at 30.8 µM] | activation [6] 6.89% [at 30.8 µM]

O=C(c1ccccc1)c1coc2ccc(O)c(Cl)c12
inactive: Potency [1] | Potency [2] | activation [3] 4.32% [at 17.1 µM, percent relative to cAMP agonist control] | Potency [4] | activity change, negative = inhibition [5] -20.3% [at 30.8 µM] | activation [6] 44.7% [at 30.8 µM]

CCOC(=O)c1c(-c2ccc(OC)cc2)csc1/N=C/C1=C(O)CCCC1=O
inactive: Potency [1] | Potency [2] | activation [3] 4.43% [at 17.1 µM, percent relative to cAMP agonist control] | Potency [4] | activity change, negative = inhibition [5] -7.43% [at 30.8 µM] | activation [6] 11.3% [at 30.8 µM]

COc1ccccc1CCC(=O)Nc1cc(S(=O)(=O)N2CCCCC2)ccc1N1CCN(C)CC1
inactive: Potency [1] | Potency [2] | Potency [3] | Potency [4] | Potency [5]
active: Potency [6] 63.1 µM

Cc1cc(Br)ccc1-n1[nH]c(C)c(C=Nc2cccc3nsnc23)c1=O
inactive: Potency [1] | Potency [2] | Potency [3] | Potency [4] | Potency [5] | Potency [6]

O=C(C1=C(O)C(=O)N(c2nc3ccc(Cl)cc3s2)C1c1ccco1)c1ccco1 (stereo not given)
inactive: Potency [2] | Potency [3] | Potency [4] | Potency [5] | Potency [6]
active: Potency [1] 16.9 µM

O=C(NC1CCC(O)CC1)c1ccc(S(=O)(=O)NCc2ccco2)cc1 (stereo not given)
inactive: Potency [1] | Potency [2] | Potency [3] | Potency [4] | Potency [5] | Potency [6]

O=C(O)CCn1cc(C2CC(c3ccccc3)=NN2c2ccccc2)c(-c2ccccc2)n1 (stereo not given)
inactive: Potency [1] | Potency [2] | Potency [3] | Potency [4] | Potency [5] | Potency [6]

N#C/C(=C\C1=C(N2CCOCC2)C(=C/c2cccc([N+](=O)[O-])c2)/CC1)C(=O)Nc1ccccc1F
inactive: Potency [2] | Potency [3] | Potency [4] | Potency [5] | Potency [6]
active: Potency [1] 47.8 µM
